Test results from PubChem BioAssay (NCATS).
Where “and” joins values, the source holds several entries; their conditions need not be identical. Identical values can stand only once. Results filed as inconclusive are left out. Entries that show only a call come without a potency. Calls of active or inactive are those of the source. Unless noted, calls follow the shape of the dose curve; as a rule, active = well fitted curve in the direction sought with a large enough effect; inconclusive = small, poorly fitted or top-dose-only effect, or another doubt; inactive = no such curve, though single readings can be large; an effect the other way counts as inactive or inconclusive.

Experiments:
[1] = qHTS assay to identify small molecule inhibitors of chordoma cells - UCH-2 (AID 1259356); also: series mostly up to about 46 µM
[2] = Identifying Small Molecule Inhibitors of Pancreatic Cancer Stem Cells (SN12C, Adherent) (AID 1259358);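 also: cell survival measured after 48 h of compound exposure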; also: potency is read from the fitted curve at half-maximal effect
Outline: (§1)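 Pre-formed 14-day tumor spheroids or adherent cells dosed and incubated 48 h, 37C, 5% CO2. Viability assessed by CellTiter-Glo.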

[3] = Natriuretic polypeptide receptor (hNpr1) antagonism - Pilot counterscreen GloSensor control cell line (AID 1347045; calls by dose curve; also: series mostly up to about 38 µM)
Outline: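 HEK293 cGMP-sensor cells; 2% GloSensor reagent 2 h RT; LOPAC compounds in 1:5 titrations 30-50 min; 50 uM SNP 20 min; luminescence pre-read and post-read.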

[4] = P-glycoprotein substrates identified in KB-3-1 adenocarcinoma cell line, qHTS therapeutic library screen (AID 1346986); also: nearly all actives have a fitted effect of over 60% in size;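 also: potency is read from the fitted curve at half-maximal effect; potency is for cytotoxicity meaning loss of cell viability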
Outline: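 Dose-response cytotoxicity, KB-3-1 vs P-gp-high KB-8-5-11, no colchicine in assay medium. Read: CellTiter-Glo at 72 h.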

[5] = P-glycoprotein substrates identified in KB-8-5-11 adenocarcinoma cell line, qHTS therapeutic library screen (AID 1346987); also: nearly all actives have a fitted effect of over 65% in size; also: potency is read from the fitted curve at half-maximal effect
Outline: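 In this qHTS, P-gp-rich KB-8-5-11 cells received library compounds across a concentration range. Viability was quantified by luminescence after 72 h at 37 degree C.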

[6] = Identifying Small Molecule Inhibitors of Pancreatic Cancer Stem Cells (A2780, Spheroid) (AID 1259357); conditions: Potency: A2780 spheroid viability; also: potency is read from the fitted curve at half-maximal effect;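 also: spheroids pre-formed over 14 days in stem cell medium on hydrogel; compound exposure lasted 48 h before the ATP luminescence read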
Outline: (§2)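 Viability is scored by CellTiter-Glo luminescence 48 h after dosing, expressed as percent activity against vehicle and no-cell references. Spheroid formats rely on cells cultured 14 days in stem cell media beforehand.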

[7] = Identifying Small Molecule Inhibitors of Pancreatic Cancer Stem Cells (SN12C, Spheroid) (AID 1259360); conditions: Potency: SN12C spheroid viability; also: potency is read from the fitted curve at half-maximal effect
Outline: as §2

[8] = Identifying Small Molecule Inhibitors of Pancreatic Cancer Stem Cells (A278, Adherent) (AID 1259361);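 also: viability read after 48 h compound exposure; nearly all actives have a fitted effect of over 35% in size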
Outline: as §1

[9] = Identifying Small Molecule Inhibitors of Pancreatic Cancer Stem Cells (Panc1, Spheroid) (AID 1259359);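 also: potency is read from the fitted curve at half-maximal effect; compound exposure lasted 48 h before reading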
Outline: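 Endpoint: ATP-based luminescence, 48 h drug exposure. Bortezomib at 9.2 uM final as full-kill control; DMSO vehicle as negative control; activity normalized between vehicle and cell-free wells.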

## Nc1nc2ccc(OC(F)(F)F)cc2s1
[1]
  outcome: inactive
[2]
  Potency: inactive
[3]
  outcome: inactive

## OC(CCN1CCCCC1)(c1ccccc1)C1CC2C=CC1C2 (stereo not given)
[1]
  outcome: inactive
[4]
  Potency: inactive
[5]
  Potency: inactive
[3]
  outcome: inactive

## Nc1nc2[nH]cc(CCc3ccc(C(=O)N[C@@H](CCC(=O)O)C(=O)O)cc3)c2c(=O)[nH]1
[1]
  outcome: inactive
[6]
  Potency: inactive
[2]
  Potency: 0.662 µM (active)
[7]
  Potency: inactive

## CCCCNc1cc(C(=O)O)cc(S(N)(=O)=O)c1Oc1ccccc1
[1]
  outcome: inactive
[5]
  Potency: inactive
[3]
  outcome: inactive

## C[C@@H]1C[C@H]2[C@@H]3CCC4=CC(=O)C=C[C@]4(C)C3(F)[C@@H](O)C[C@]2(C)[C@@]1(O)C(=O)CO (stereo not given in full)
[6]
  Potency: inactive
[2]
  Potency: inactive
[7]
  Potency: inactive
[8]
  IC50 (viability decrease): 23.5 µM (active)

## Nc1nc2c(ncn2COCCO)c(=O)[nH]1
[1]
  outcome: inactive
[3]
  outcome: inactive

## O=C1CCCC2=C1C(c1[nH]ncc1Cl)N=C(Nc1nc3ccccc3o1)N2 (stereo not given)
[6]
  Potency: inactive
[2]
  Potency: inactive
[7]
  Potency: inactive
[4]
  Potency: inactive
[5]
  Potency: inactive

## CCn1cc(C(=O)O)c(=O)c2cc(F)c(N3CCNC(C)C3)c(F)c21 (stereo not given)
[1]
  outcome: inactive
[3]
  outcome: inactive

## O=NN(CCCl)C(=O)NCCCl
[1]
  outcome: inactive
[5]
  Potency: inactive
[3]
  outcome: inactive

## O=C1CCC(N2C(=O)c3ccccc3C2=O)C(=O)N1 (stereo not given)
[1]
  outcome: inactive
[5]
  Potency: inactive
[3]
  outcome: inactive

## NCCc1ccc(O)c(O)c1
[1]
  outcome: inactive
[5]
  Potency: inactive
[3]
  outcome: inactive

## O=C(O)COCCN1CCN(C(c2ccccc2)c2ccc(Cl)cc2)CC1 (stereo not given)
[1]
  outcome: inactive
[5]
  Potency: inactive
[3]
  outcome: inactive

## COc1ccc(-c2c(-c3ccc(O)cc3O)n[nH]c2C)cc1
[6]
  Potency: inactive
[2]
  Potency: inactive
[8]
  IC50 (viability decrease): 26.4 µM (active)

## c1ccc([C@H]2CN3CCSC3=N2)cc1
[1]
  outcome: inactive
[5]
  Potency: inactive
[3]
  outcome: inactive

## Nc1ccc(S(=O)(=O)Nc2ccnn2-c2ccccc2)cc1
[1]
  outcome: inactive
[5]
  Potency: inactive
[3]
  outcome: inactive

## O=C1CCc2cc(OCCCCc3nnnn3C3CCCCC3)ccc2N1
[1]
  outcome: inactive
[5]
  Potency: inactive
[3]
  outcome: inactive

## CC(C)NCC(O)COc1ccc(COCCOC(C)C)cc1 (stereo not given)
[1]
  outcome: inactive
[5]
  Potency: inactive
[3]
  outcome: inactive

## CN[C@@H](C)C(=O)N[C@H]1CCCC[C@H]2CC[C@@H](C(=O)N[C@@H](c3ccccc3)c3cn(CCCCc4ccc(CCCCn5cc([C@@H](NC(=O)[C@@H]6CC[C@@H]7CCCC[C@H](NC(=O)[C@H](C)NC)C(=O)N76)c6ccccc6)nn5)cc4)nn3)N2C1=O
[6]
  Potency: inactive
[2]
  Potency: inactive
[7]
  Potency: inactive
[5]
  Potency: inactive

## O=C(O)c1ccc(-c2c[nH]c3ccc(-c4ccccc4)cc23)cc1C1CCCC1
[6]
  Potency: inactive
[2]
  Potency: inactive

## CC(C[N+](C)(C)C)OC(N)=O (stereo not given)
[1]
  outcome: inactive
[5]
  Potency: inactive
[3]
  outcome: inactive

## C[C@]12CCC(=O)C=C1CC[C@@H]1[C@@H]2[C@@H](O)C[C@@]2(C)[C@H]1CC[C@]2(O)C(=O)CO
[6]
  Potency: inactive

## COc1cc(F)c(F)c(Nc2ccc(I)cc2F)c1NS(=O)(=O)C1(C[C@H](O)CO)CC1
[6]
  Potency: inactive
[2]
  Potency: 20.9 µM (active)
[8]
  IC50 (viability decrease): 20.9 µM (active)
[4]
  Potency: inactive
[5]
  Potency: inactive

## O=C(Nc1cccnc1)N1CCC(Cc2cccc(Oc3ccc(C(F)(F)F)cn3)c2)CC1
[6]
  Potency: 18.7 µM (active)
[2]
  Potency: inactive
[7]
  Potency: inactive

## CS(=O)(=O)Oc1ccc2c(NC(N)=O)c(C(=O)c3ccc(Cl)cc3Cl)oc2c1
[6]
  Potency: 11.8 µM (active)
[2]
  Potency: inactive
[7]
  Potency: inactive
[5]
  Potency: inactive

## NC[C@H](O)c1ccc(O)c(O)c1
[1]
  outcome: inactive
[3]
  outcome: inactive

## CCCCCCCc1ccc(CCc2cccc(O)c2C(=O)O)cc1
[6]
  Potency: inactive
[2]
  Potency: inactive

## Cn1cnc([N+](=O)[O-])c1Sc1ncnc2nc[nH]c12
[1]
  outcome: inactive
[5]
  Potency: 4.61 µM (active) and 2 µM (active) and 833 nM (active)
[3]
  outcome: inactive

## NCCCC(N)(C(=O)O)C(F)F (stereo not given)
[1]
  outcome: inactive
[5]
  Potency: inactive
[3]
  outcome: inactive

## COc1ccc2c3n(c(=NC(=O)c4cccnc4)nc2c1OC)CCN3
[6]
  Potency: 3.32 µM (active)
[2]
  Potency: 3.72 µM (active)
[7]
  Potency: 5.9 µM (active)
[5]
  Potency: 0.651 µM (active)

## CCCS(=O)(=O)Nc1ccc(F)c(C(=O)c2c[nH]c3ncc(Cl)cc23)c1F
[6]
  Potency: inactive

## CCCC(CCC)C(=O)O
[1]
  outcome: inactive
[5]
  Potency: inactive
[3]
  outcome: inactive

## Oc1ccc(C2CNCCc3c2cc(O)c(O)c3Cl)cc1 (stereo not given)
[1]
  outcome: inactive
[3]
  outcome: inactive

## O=C(C=Cc1ccc(/C=C/C(=O)Nc2ccc(C3=NCCN3)cc2)cc1)Nc1ccc(C2=NCCN2)cc1
[6]
  Potency: inactive
[2]
  Potency: inactive
[8]
  IC50 (viability decrease): inactive
[4]
  Potency: inactive
[5]
  Potency: inactive

## Oc1cccc(-c2nc(N3CCOCC3)c3oc4ncccc4c3n2)c1
[6]
  Potency: 0.833 µM (active)
[2]
  Potency: 0.0743 µM (active)
[8]
  IC50 (viability decrease): 0.105 µM (active)
[4]
  Potency: 580 nM (active)
[5]
  Potency: 108 nM (active) and 517 nM (active)

## CC(C)(C)NCC(O)c1ccc(O)c(CO)c1 (stereo not given)
[1]
  outcome: inactive
[5]
  Potency: inactive
[3]
  outcome: inactive

## N[C@@H]1CONC1=O
[1]
  outcome: inactive
[3]
  outcome: inactive

## CCOC(=O)C1=C[C@]2(CC)CCCN3CCc4c(n1c1ccccc41)[C@@H]32
[1]
  outcome: inactive
[5]
  Potency: 26.4 µM (active)
[3]
  outcome: inactive

## S=C(NCc1ccc2c(c1)OCO2)N1CCN(c2ncnc3c2oc2ccccc23)CC1
[6]
  Potency: 16.6 µM (active)
[2]
  Potency: 13.2 µM (active)
[9]
  Potency: 7.43 µM (active)
[8]
  IC50 (viability decrease): 4.18 µM (active)

## Cc1cc2c(F)c(Oc3ncnn4cc(OC[C@@H](C)O)c(C)c34)ccc2[nH]1
[6]
  Potency: inactive

## Cc1csc(NC(=O)c2sc3nc4c(c(C(F)(F)F)c3c2N)CCC4)n1
[6]
  Potency: inactive
[2]
  Potency: inactive
[7]
  Potency: inactive
[8]
  IC50 (viability decrease): inactive
[5]
  Potency: inactive

## CCN(CCCO)CCCOc1ccc2c(Nc3cc(CC(=O)Nc4cccc(F)c4)[nH]n3)ncnc2c1
[2]
  Potency: inactive

## Cc1cccc(-c2[nH]c(C(C)(C)C)nc2-c2ccc3nccnc3c2)n1
[2]
  Potency: inactive
[9]
  Potency: 8.33 µM (active)
[4]
  Potency: 3260 nM (active)
[5]
  Potency: 8.2 µM (active)
[3]
  outcome: inactive
